Source: PubChem (The Scripps Research Institute Molecular Screening Center)
TTR transcr act – TTR transcription activators in neuroblastoma reporter cells, primary screen, cell-based, luminescence, SH-SY5Y, TTR promoter Gaussia luciferase | 100% = recombinant luciferase protein wells | activation, % at 16.7 µM | 92,000 tested, 1.3% active;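 active means activation above the mean of all tested compounds plus 3 SD, cut at about 9.5% in these data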;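 further: cells exposed to compounds for one day before reading; 0% = median of all test compound wells on the plate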
HuH7 TTR inh – TTR promoter reporter inhibitors in hepatoma cells, counter-screen for TTR transcription activator project, cell-based, luminescence, HuH7 hepatoma. 1,100 tested, 4% active. HuH7 TTR promoter-Gaussia luciferase reporter. inhibition, % at 16.7 µM. shares compounds with TTR transcr act;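 active means average inhibition above the solvent-only control wells' mean plus 3 SD, cut at about 15% in these data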;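 further: 0% = cells with DMSO only and 100% = cells with inhibitor control FD; inhibitors lower well luminescence so higher value means more inhibition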
TTR act confirm – TTR transcription activators, retest, confirmation, cell-based, luminescence, SH-SY5Y, triplicate | activation, % at 16.7 µM | 1,100 tested, under 10 active | SHSY5Y TTR promoter Gaussia luciferase; 100% = purified Lucia enzyme wells, no cells | shares compounds with TTR transcr act;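 active means mean activation above a set limit taken from the earlier primary screen, cut at about 11% in these data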;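 further: 0% = DMSO-treated cells and 100% = recombinant Lucia luciferase without cells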
Active calls of the source: *. Only a selection was taken, and hits are over-represented in it overall.

SMILES	TTR transcr act	others
COc1ccc(Cn2ccc3ccc(-c4ccc5ccn(C(=O)c6ccccc6C)c5c4)cc32)cc1	-1
Cc1nc(NCC2CCCO2)c2oc3ccccc3c2n1 (stereo not given)	0
C[C@H](CO)N1C[C@H](C)[C@H](CN(C)C(=O)c2ccncc2)OCc2cnnn2CCCC1=O	18*	HuH7 TTR inh=-8;TTR act confirm=0
COC(=O)C1CN(Cc2ccccc2)CCS(=O)(=O)N1Cc1cn(Cc2ccccc2Br)nn1 (stereo not given)	-1
COc1ccc(NC(=O)CSCC(=O)Nc2ccc(S(=O)(=O)N3CCCC3)cc2)cc1	0
O=C(OCC#CCSc1nnc(-c2cccc3ccccc23)o1)c1ccc(OC(F)(F)F)cc1	1
O=C(OCC#CCSc1nnc(-c2cccc3ccccc23)o1)c1ccc(F)c(F)c1	0
O=S(=O)(N[C@@H]1CCCC[C@@H]1N1CCOCC1)c1ccc(Cl)cc1	-1
Cc1sc2ncnc(Nc3ccccc3)c2c1C	15*	HuH7 TTR inh=-8;TTR act confirm=0
CC(C)c1cc(-c2n[nH]c(=S)n2Cc2ccccc2)cs1	11*	HuH7 TTR inh=-2;TTR act confirm=-1
O=C(N/N=C\C=C\c1ccco1)c1cncc(Br)c1	13*	HuH7 TTR inh=-2;TTR act confirm=0
COc1cccc(NC(=O)n2ccc3ccc(-c4ccc5cc[nH]c5c4)cc32)c1	-1
c1ccc(Sc2ncnc3c2oc2ccccc23)nc1	18*	HuH7 TTR inh=20*;TTR act confirm=0
O=C(COC(=O)c1cc2ccccc2cc1O)NC(=O)NCc1ccco1	-1
O=C(NCCCc1ccccc1)[C@H](Cc1c[nH]c2ccccc12)NC1(C(=O)NCCc2c[nH]c3ccccc23)CCOCC1	-2
O=S1(=O)CC2c3ccccc3CCN2CN1CCc1ccccc1 (stereo not given)	-1
C#CCNC(=O)C[C@H]1C[C@@]2(C(=O)OC)C(=C[C@H](C(C)C)O[C@@H]2C2CC2)N(Cc2cccc3ccccc23)C1=O	0
[N-]=[N+]=N[C@@H](CCN1CC[C@H](O)CCC1=O)c1ccccc1	4
CCN(C(=O)[C@@H](C)[C@@H](O)c1ccc2ccccc2c1)c1ccccc1	-1
COC(=O)[C@]12C[C@H](CC(=O)NCCC(C)C)C(=O)N(Cc3ccc(Cl)cc3Cl)C1=C[C@H](COCc1ccccc1)O[C@@H]2C	0
COc1cccc(Cn2cc(COC(=O)N(C)Cc3ccccc3)nn2)c1	0
COC(=O)[C@]12C[C@H](CC(=O)N3CCC(c4ccccc4)CC3)C(=O)N(Cc3cccc4ccccc34)C1=C[C@H](C(C)C)O[C@@H]2C1CC1	-1
COc1cc(NC(=O)c2ccccn2)ccc1NC(=O)c1ccccc1Cl	0
CN(C)[C@H]1CCN(c2cccc3c2S(=O)(=O)N(C2CC2)CCCO3)C1	2
O=C(NC1CCCCN(Cc2ccc(Cl)cc2)C1=O)c1cc(-c2ccccc2)no1 (stereo not given)	-1
SMILES	TTR transcr act	others
CCCC1CCC2(CCCN2CCOC(=O)Nc2ccc(F)cc2)CC1 (stereo not given)	-2
CCOC(=O)N1CCN(C(=O)C[C@H]2C[C@@]3(C(=O)OC)C(=C[C@H](C(C)C)O[C@@H]3C3CC3)N(Cc3cccc4ccccc34)C2=O)CC1	-1
CCCCCCC(=O)Oc1cccc(C2=CC(=O)CC(C)(C)C2=O)c1	9.7*	HuH7 TTR inh=0;TTR act confirm=0
O=C(COC(=O)c1ccc(Cl)nc1)Nc1ccc(S(=O)(=O)N2CCCC2)cc1	20*	HuH7 TTR inh=-1;TTR act confirm=-1
FC(F)(F)c1cccc(Cn2ccc3ccc(-c4ccc5ccn(Cc6cccc(C(F)(F)F)c6)c5c4)cc32)c1	4
Cc1ccc(C(C)C)c(OCC(=O)OCC(=O)c2c(N)n(C)c(=O)n(C)c2=O)c1	-1
O=C(NCCc1c[nH]c2ccccc12)OCc1cn(Cc2ccccc2Cl)nn1	0
Cn1c(CSc2nc3ccccc3s2)n[nH]c1=S	-2
O=C(c1ccc(COc2ccccc2Cl)o1)N1CCCC1	10*	HuH7 TTR inh=-11;TTR act confirm=0
Cc1cc(SCC(=O)c2cc3ccccc3o2)nc2ccccc12	0
Cc1cccc(OCC(=O)NNC(=O)CCc2ccccc2)c1	0
CCCC(=O)OCC(=O)Nc1ccccc1Sc1ccccc1	11*	HuH7 TTR inh=11;TTR act confirm=3
CCCc1nc2ccc(C(=O)OC)cn2c1Cc1cccc(F)c1	1
O=C1CCC[C@H]2Cc3nc4cccc(Cl)c4cc3C[C@]23CCCN13	-1
O=C1CCC(C(=O)Nc2cccc(S(=O)(=O)N3CCOCC3)c2)N1 (stereo not given)	-1
Cc1ccc(Sc2nnc(-c3ccccc3)cc2C#N)cc1	4
COCCCNC(=O)C[C@H]1C[C@@]2(C(=O)OC)C(=C[C@H](C(C)C)O[C@@H]2C2CC2)N(Cc2ccc(Cl)cc2Cl)C1=O	-1
CCC[C@H]1[C@@H](OC(=O)NCc2ccc(Cl)c(Cl)c2)CC[C@@]23CCCN2C(=O)CCC[C@@H]13	-3
